Screens as filed in PubChem.
In the library only some 3.1% were active in any assay of this set; here they are far more common.
dFosB act = activators of mouse delta FosB homodimer; AID 493131; 0.99% of 340,000 active; P13346; activation, % at 25 µM; purified delta FosB, TAMRA-CDK5 oligo fluorescence polarization; percent of positive-control signal above neutral wells;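 active = mean activation above about 17%, with every replicate also reaching it, limit read from the data, passing the limit was not always enough; inconclusive = only one of the two conditions met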
Target sequence (P13346 whole entry, looked up): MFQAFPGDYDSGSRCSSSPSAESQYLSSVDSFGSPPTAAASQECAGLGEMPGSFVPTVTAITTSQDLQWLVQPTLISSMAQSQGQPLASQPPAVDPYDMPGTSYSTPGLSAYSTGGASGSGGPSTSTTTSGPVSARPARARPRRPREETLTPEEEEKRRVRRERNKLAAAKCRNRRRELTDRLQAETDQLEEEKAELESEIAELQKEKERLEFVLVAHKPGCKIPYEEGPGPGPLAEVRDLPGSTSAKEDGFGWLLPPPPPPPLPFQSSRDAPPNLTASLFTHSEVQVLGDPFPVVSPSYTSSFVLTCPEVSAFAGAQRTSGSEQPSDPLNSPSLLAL
RAD54 branch = blocks human RAD54 Holliday junction branch migration. Q92698. FAM/BHQ fluorescence. inhibition, % at 10.4 µM. 0.14% of 360,000 active. AID 602329;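 active = mean normalized replicate activity at least 40 and at least half of replicates scoring 40 or more; inconclusive = only one of the two criteria met; inactive = mean below 40 and under half of replicates reaching 40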;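 note: 0% = median of neutral control wells and 100% = median of positive control wells; inhibitors cause a drop in the FAM fluorescence signal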
INS-1E GSIS act = primary screen for activators of insulin secretion dependent on glucose, INS-1E cells, GLuc reporter luminescence; INS-1E GLuc reporter insulin secretion, 2-3 h; activation, % at 16.6 µM; 0.61% of 370,000 active;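 active = lowest replicate activation of at least 40%, so every replicate reaches that level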;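 note: 0% = median of neutral control wells and 100% = median of IBMX positive control wells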
RAD52 inh = RAD52 (human) annealing inhibition; recombinant RAD52 DNA annealing, FRET fluorescence; inhibition, % at 18.7 µM; 0.46% of 360,000 active;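 active = every replicate showing at least 50% inhibition; inconclusive = mean inhibition at least 50% but not in every replicate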
DENV2 CPE rescue = DENV2-induced cell death inhibition; DENV2-infected cells, cytopathic effect rescue, plate reader; CPE inhibition, % at 9.99 µM; 1.7% of 350,000 active; AID 651640; in the data active = CPE inhibition above about 20%, passing the limit was not always enough; inconclusive = no clear call, values can overlap the other calls; tested in BHK-21 cells;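 note: 0% = median of neutral control wells and 100% = median of positive control wells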
AF4-AF9 inh = MLL-AF4/AF9 protein interaction inhibition; inhibition, % at 10 µM; 0.47% of 350,000 active; P42568; AlphaScreen, biotin-AF4 peptide binding to FLAG-AF9;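 active = every replicate reaching a set inhibition limit, whatever the replicate mean, cut at about 25% in these data; inconclusive = mean inhibition reaches that limit but some replicates miss it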;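 note: 0% = plate neutral control median and 100% = total signal loss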
The depositor's hits bear a star; ! = not confirmed by another sample.

Screening CNC[C@H]1Oc2c(NC(=O)c3ccncc3)cccc2C(=O)N([C@@H](C)CO)C[C@H]1C returned RAD54 branch 0, INS-1E GSIS act 17, RAD52 inh -8, DENV2 CPE rescue 38* and AF4-AF9 inh 3.
`CCOc1cc(C(=O)OCC(=O)Nc2cc(C)on2)cc(OCC)c1OCC` gave dFosB act 2, RAD54 branch 9 and INS-1E GSIS act 76*.
O=C(NCC(F)(F)F)[C@@H]1[C@@H](CO)[C@@H]2Cn3c(cccc3=O)[C@@H]2N1C(=O)C1CC1 was read as RAD54 branch -3, INS-1E GSIS act 7, RAD52 inh 17, DENV2 CPE rescue -2 and AF4-AF9 inh -1.
`COc1cccc(NC(=O)N(C)C[C@@H]2OCc3cn(nn3)CCCC(=O)N([C@H](C)CO)C[C@H]2C)c1` gave RAD54 branch -1, INS-1E GSIS act 0, RAD52 inh -9, DENV2 CPE rescue 38*! and AF4-AF9 inh -1.
COc1ccc(-c2ccccc2[C@@H]2[C@@H](C#N)N(C(=O)C3CC3)[C@H]2CO)cc1 was read as INS-1E GSIS act 4, RAD52 inh 9, DENV2 CPE rescue 27* and AF4-AF9 inh -1.
For O=C(NCC[C@@H]1CC[C@H](NS(=O)(=O)c2cccc(F)c2)[C@@H](CO)O1)c1cnccn1 the results were RAD54 branch 5, INS-1E GSIS act 0, RAD52 inh 15, DENV2 CPE rescue -1 and AF4-AF9 inh 0.
`CCOc1ncccc1C(=O)Nc1ccc(F)cc1` gave dFosB act -9, RAD54 branch -10, INS-1E GSIS act -18, RAD52 inh -3, DENV2 CPE rescue -1 and AF4-AF9 inh -3.
Screening CCC(=O)N1CC2(CCN(C(C)=O)CC2)c2c([nH]c3cc(OC)ccc23)[C@@H]1CO returned INS-1E GSIS act 12, RAD52 inh -15, DENV2 CPE rescue -10 and AF4-AF9 inh -1.
CC1=CC(C)(C)n2c(O)c(N=N)c3cc(C)cc1c32 was read as dFosB act -12, RAD54 branch -8, RAD52 inh -9, DENV2 CPE rescue 49* and AF4-AF9 inh 26*.
`CN(Cc1ccccc1)C(=O)c1ccc(NC(=O)Cc2ccc(NC(=O)C3CCN(C(=O)C4CCCCC4)CC3)cc2)cc1` gave dFosB act -20, RAD54 branch -3, INS-1E GSIS act -1, RAD52 inh -12, DENV2 CPE rescue 10 and AF4-AF9 inh 7.
`O=C(CSc1nnnn1-c1ccccc1)Nc1ncc(Cc2cccc(Cl)c2Cl)s1` gave dFosB act 77*, RAD52 inh -6, DENV2 CPE rescue -5 and AF4-AF9 inh -6.
CCC(=C(c1ccccc1)c1ccc(OCCN(C)C)cc1)c1ccccc1 was read as RAD54 branch -1, RAD52 inh 15, DENV2 CPE rescue 2 and AF4-AF9 inh 3.
For CCCC(=O)Nc1ccc2c(c1)C(=O)N(C)C[C@@H](OC)[C@@H](C)CN(C)[C@@H](C)CO2 the results were RAD54 branch -1, INS-1E GSIS act 12, RAD52 inh -10, DENV2 CPE rescue 2 and AF4-AF9 inh 2.
`COc1cccc(S(=O)(=O)N[C@H]2CC[C@H](CC(=O)NCc3ccccc3)O[C@@H]2CO)c1` gave RAD54 branch 3, INS-1E GSIS act 3, RAD52 inh 14, DENV2 CPE rescue 18 and AF4-AF9 inh 1.
Screening OC[C@@H]1[C@H](c2ccc(Br)cc2)[C@H]2CNCCCCN12 returned RAD54 branch 3, INS-1E GSIS act 12, RAD52 inh 16, DENV2 CPE rescue inconclusive and AF4-AF9 inh 5.
C[C@@H]1CN([C@@H](C)CO)C(=O)Cc2cc(NC(=O)Nc3ccc4c(c3)OCO4)ccc2O[C@H]1CN(C)CC1CCCCC1 was read as RAD54 branch 0, INS-1E GSIS act 0, RAD52 inh 23, DENV2 CPE rescue 8 and AF4-AF9 inh 27*.
For C[C@@H]1CN([C@@H](C)CO)C(=O)Cc2cc(NC(=O)NC3CCCCC3)ccc2O[C@@H]1CN(C)Cc1ccc(Cl)c(Cl)c1 the results were RAD54 branch -4, INS-1E GSIS act -11, RAD52 inh -9, DENV2 CPE rescue 59* and AF4-AF9 inh -1.
O=C(C[C@H]1C=C[C@@H](NC(=O)CC2CC2)[C@@H](CO)O1)NCc1ccc(Cl)cc1 was read as RAD54 branch 6, INS-1E GSIS act 18, RAD52 inh -2, DENV2 CPE rescue -5 and AF4-AF9 inh -8.
Cc1ccc(NC(=O)c2nc[nH]c2C(=O)NCCN(CCNC(=O)c2[nH]cnc2C(=O)Nc2ccc(C)cc2)CCNC(=O)c2[nH]cnc2C(=O)Nc2ccc(C)cc2)cc1 was read as dFosB act 48*, RAD54 branch -3, INS-1E GSIS act 0, RAD52 inh -7, DENV2 CPE rescue 17 and AF4-AF9 inh 0.
Screening CN(C)C(=O)c1ccc(-c2ccc(C3[C@@H]4CN(S(=O)(=O)c5ccc(F)cc5)C[C@H]3N4)cc2)cc1 (stereo partly specified) returned INS-1E GSIS act 2, RAD52 inh 5, DENV2 CPE rescue -7 and AF4-AF9 inh -4.
For C[C@@H]1CCCCO[C@H](CN(C)C(=O)Nc2cccc3ccccc23)[C@@H](C)CN([C@@H](C)CO)C(=O)c2cc(N(C)C)ccc2O1 the results were INS-1E GSIS act -15.
For CNC[C@H]1Oc2ccc(NC(=O)C3CCCCC3)cc2CC(=O)N([C@H](C)CO)C[C@@H]1C the results were dFosB act 2, RAD54 branch -6, INS-1E GSIS act 4, RAD52 inh -85, DENV2 CPE rescue 90*! and AF4-AF9 inh 2.
N#C[C@@H]1[C@@H](c2ccc(C#Cc3ccc(F)cc3)cc2)[C@H](CO)N1C(=O)C1CCCC1 was read as RAD54 branch -9, INS-1E GSIS act 9, RAD52 inh -44, DENV2 CPE rescue 23* and AF4-AF9 inh 1.
Cn1nnnc1Sc1ncnc2scc(-c3ccc(Br)cc3)c12 was read as dFosB act 0, RAD54 branch 3, INS-1E GSIS act 22, RAD52 inh -5, DENV2 CPE rescue -15 and AF4-AF9 inh 2.
Screening Cc1csc(NC(=O)C2COc3ccccc3O2)n1 (stereo unspecified) returned dFosB act -2.
For CO[C@H]1CC[C@H]2CCN(C)C(=O)[C@@H](C)N(C)C(=O)c3cccc(C#N)c3OC[C@@H]1O2 the results were RAD54 branch 3, INS-1E GSIS act 1, RAD52 inh -2, DENV2 CPE rescue -3 and AF4-AF9 inh 2.
For C[C@@H]1CN([C@H](C)CO)C(=O)Cc2cc(NC(=O)CCCCCC(=O)Nc3ccccc3N)ccc2O[C@H]1CN(C)Cc1ccc(Oc2ccccc2)cc1 the results were RAD54 branch 1, INS-1E GSIS act -6, RAD52 inh 28, DENV2 CPE rescue 2 and AF4-AF9 inh -1.
Screening C[C@H](CO)N1C[C@H](C)[C@@H](CN(C)S(=O)(=O)c2ccccc2)Oc2ccc(NC(=O)c3ccncc3)cc2CC1=O returned RAD54 branch 5, INS-1E GSIS act 14, RAD52 inh -6, DENV2 CPE rescue -5 and AF4-AF9 inh -1.
